# Data taken from the supplement of paper PMC10849652.
# Targets with a hit are over-represented here; the source holds about 8,800 in all. About 0.5% of all pairs of compound and target were hits. A number with no mark means an inactive call.
# Legend:
# Assay in all cases: log2 fold change, soluble protein after heating vs DMSO (PISA); higher = thermal stabilisation; K562 lysate, 10 uM; active = over 0.2 and 3.5 SD of the protein, either way, in both replicates (recomputed)
# [1] = compound: C=CC(=O)N1CCC[C@@H](n2nc(-c3ccc(Oc4ccccc4)cc3)c3c(N)ncnc32)C1 [ibrutinib]
# Method in brief: (§1)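 Pellets of K562 cells were dounce-homogenised in PBS pH 7.4 with 1 mM MgCl2, and the crude extract was held at 1 mg/mL protein for a 30 min treatment with 10 μM compound. Aliquots were heated for 3 min over 48°C-58°C and pooled before NP-40 was added to 0.5% at 4°C. The supernatant from 21,000xg for 90 min was quantified by TMTpro 16plex LC-MS/MS with channel sums equalised. Values are reported from duplicates as log-two fold change in thermal stability relative to solvent controls.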
# [2] = compound: CC(=O)c1cnc2ccc(-c3cc(Cl)c(O)c(Cl)c3)nc2c1N[C@H]1CC[C@H](CN(C)C)CC1
# Method in brief: as §1
# [3] = compound: CC(C)(C)Cn1c(N)nc2ccc(-c3[nH]c(C(C)(C)C)nc3-c3ccc(F)cc3)nc21 [ralimetinib]
# Method in brief: as §1
# [4] = compound: CC(C)(O)CC(=O)NCCn1ccc2ncnc(Nc3ccc(Oc4cccc(C(F)(F)F)c4)c(Cl)c3)c21
# Method in brief: as §1
# [5] = compound: CC(C)C1=C2N=C(C=C(N2N=C1)NCC3=CC=CC=C3)NCCCCCCN
# Method in brief: as §1
# [6] = compound: CC1=C(C(CC(=O)N1)C2=CC=C(C=C2)C(F)(F)F)C(=O)NC3=C(C=C4C(=C3)C=NN4)F
# Method in brief: as §1
# [7] = compound: CC1=C(C2=C(C=C1)C(=O)C3=CC=CC=C3N2CCCN)C
# Method in brief: as §1
# [8] = compound: CC1=C(C=C(C=C1)NC(=O)C2=CC(=CC=C2)C(C)(C)C#N)NC3=CC4=C(C=C3)N=CN(C4=O)C
# Method in brief: as §1
# [9] = compound: CC1=C(C=C(C=C1)NC(=O)C2=CC(=CC=C2)N(C)C)NC(=O)C3=CC=C(C=C3)O
# Method in brief: as §1
# [10] = compound: CC1=CC=C(C=C1)SC2=C3C=C(SC3=CN=C2)C(=O)N
# Method in brief: as §1
# [11] = compound: CCCS(=O)(=O)Nc1ccc(F)c(C(=O)c2c[nH]c3ncc(-c4ccc(Cl)cc4)cc23)c1F [vemurafenib]
# Method in brief: as §1
# [12] = compound: CCCS(=O)(=O)Nc1ccc(F)c(C(=O)c2c[nH]c3ncc(Cl)cc23)c1F
# Method in brief: as §1
# [13] = compound: CCN(CCCOc1ccc2c(Nc3cc(CC(=O)Nc4cccc(F)c4)[nH]n3)ncnc2c1)CCOP(=O)(O)O [barasertib]
# Method in brief: as §1
# [14] = compound: CC[C@@H]1C(=O)N(C)c2cnc(Nc3ccc(C(=O)NC4CCN(C)CC4)cc3OC)nc2N1C1CCCC1
# Method in brief: as §1
# [15] = compound: CC[C@@H]1C(=O)N(C)c2cnc(Nc3ccc(C(=O)N[C@H]4CC[C@H](N5CCN(CC6CC6)CC5)CC4)cc3OC)nc2N1C(C)C [volasertib]
# Method in brief: as §1
# [16] = compound: CCn1c(C(=O)N(C2CC2)C2CC2)cc2c3c(ncn3C)c(Nc3cc(C)n(C)n3)nc21
# Method in brief: as §1
# [17] = compound: CCn1cc(-c2ccnc3[nH]c(-c4cccc(CN(C)C)c4)cc23)c(-c2ccc(NC(=O)N(C)C)cc2)n1
# Method in brief: as §1
# [18] = compound: CN1CCC(CNc2ccc3ncc(-c4cccc(OC(F)(F)F)c4)n3n2)CC1
# Method in brief: as §1
# [19] = compound: CN1CCN(CCOc2cc(OC3CCOCC3)c3c(Nc4c(Cl)ccc5c4OCO5)ncnc3c2)CC1 [saracatinib]
# Method in brief: as §1
# [20] = compound: CN1CCN(c2nc(C3=C(c4c[nH]c5ccccc45)C(=O)NC3=O)c3ccccc3n2)CC1 [sotrastaurin]
# Method in brief: as §1
# Sequence of UniProt Q7Z3D4 (Q7Z3D4 whole entry, looked up): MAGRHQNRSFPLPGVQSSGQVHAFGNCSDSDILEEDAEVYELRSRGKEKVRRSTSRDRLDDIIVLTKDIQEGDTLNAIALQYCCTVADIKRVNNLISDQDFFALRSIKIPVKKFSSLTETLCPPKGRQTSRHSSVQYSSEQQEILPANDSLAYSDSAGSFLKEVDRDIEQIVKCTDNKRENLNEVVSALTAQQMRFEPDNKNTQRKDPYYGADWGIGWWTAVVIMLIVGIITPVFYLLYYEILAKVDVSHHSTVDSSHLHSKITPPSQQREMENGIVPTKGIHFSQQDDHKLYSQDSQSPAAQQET
# Sequence of UniProt Q8IW41 (Q8IW41 whole entry, looked up): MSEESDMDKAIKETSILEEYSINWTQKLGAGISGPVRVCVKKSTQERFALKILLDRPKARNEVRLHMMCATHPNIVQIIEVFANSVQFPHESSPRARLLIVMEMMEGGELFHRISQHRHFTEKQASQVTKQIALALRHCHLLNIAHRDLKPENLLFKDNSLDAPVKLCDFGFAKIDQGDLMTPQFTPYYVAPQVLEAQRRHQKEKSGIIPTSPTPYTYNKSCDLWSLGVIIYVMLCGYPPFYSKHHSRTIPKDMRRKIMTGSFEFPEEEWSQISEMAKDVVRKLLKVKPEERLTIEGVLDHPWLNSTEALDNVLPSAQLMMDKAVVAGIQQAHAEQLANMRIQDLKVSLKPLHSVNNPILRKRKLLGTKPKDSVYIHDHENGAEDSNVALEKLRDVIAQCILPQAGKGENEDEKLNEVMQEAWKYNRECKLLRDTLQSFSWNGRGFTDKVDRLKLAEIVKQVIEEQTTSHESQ
# Sequence of UniProt A9UHW6 (A9UHW6 whole entry, looked up): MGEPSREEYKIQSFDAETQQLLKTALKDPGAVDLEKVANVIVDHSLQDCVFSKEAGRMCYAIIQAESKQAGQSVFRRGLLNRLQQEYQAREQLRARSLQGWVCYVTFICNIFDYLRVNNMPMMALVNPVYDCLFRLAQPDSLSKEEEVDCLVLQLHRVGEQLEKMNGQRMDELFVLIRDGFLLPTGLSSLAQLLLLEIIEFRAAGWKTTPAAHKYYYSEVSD
# Sequence of UniProt Q13163 (Q13163 whole entry, looked up): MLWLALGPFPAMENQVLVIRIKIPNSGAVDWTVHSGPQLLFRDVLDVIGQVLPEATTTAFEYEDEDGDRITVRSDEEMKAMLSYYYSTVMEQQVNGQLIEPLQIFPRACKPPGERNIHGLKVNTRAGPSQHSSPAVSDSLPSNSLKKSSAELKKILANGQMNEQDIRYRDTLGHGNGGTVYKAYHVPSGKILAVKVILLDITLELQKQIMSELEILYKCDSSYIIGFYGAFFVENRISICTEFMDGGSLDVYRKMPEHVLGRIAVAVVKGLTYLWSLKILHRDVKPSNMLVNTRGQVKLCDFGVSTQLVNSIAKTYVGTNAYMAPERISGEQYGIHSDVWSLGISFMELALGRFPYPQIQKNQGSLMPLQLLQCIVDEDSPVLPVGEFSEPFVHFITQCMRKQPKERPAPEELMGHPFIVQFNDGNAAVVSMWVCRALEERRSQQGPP
# Sequence of UniProt Q8N5G2 (Q8N5G2 whole entry, looked up): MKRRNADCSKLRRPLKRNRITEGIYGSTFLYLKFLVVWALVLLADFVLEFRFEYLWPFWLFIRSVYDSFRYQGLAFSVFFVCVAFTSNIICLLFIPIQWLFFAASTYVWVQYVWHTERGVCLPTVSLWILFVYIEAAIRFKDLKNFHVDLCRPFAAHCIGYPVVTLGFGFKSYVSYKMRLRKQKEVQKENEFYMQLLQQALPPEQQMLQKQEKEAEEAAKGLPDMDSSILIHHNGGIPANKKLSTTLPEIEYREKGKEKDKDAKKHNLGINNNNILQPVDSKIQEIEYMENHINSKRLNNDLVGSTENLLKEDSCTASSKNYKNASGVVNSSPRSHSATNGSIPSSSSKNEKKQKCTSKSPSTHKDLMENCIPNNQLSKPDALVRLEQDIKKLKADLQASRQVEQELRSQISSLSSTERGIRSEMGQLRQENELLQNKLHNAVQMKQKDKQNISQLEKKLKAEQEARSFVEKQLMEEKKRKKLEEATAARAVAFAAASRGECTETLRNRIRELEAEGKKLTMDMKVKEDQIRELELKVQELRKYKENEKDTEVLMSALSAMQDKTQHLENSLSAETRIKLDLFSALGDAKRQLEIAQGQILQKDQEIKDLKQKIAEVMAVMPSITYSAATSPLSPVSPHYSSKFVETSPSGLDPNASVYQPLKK
# Sequence of UniProt Q9NSK0 (Q9NSK0 whole entry, looked up): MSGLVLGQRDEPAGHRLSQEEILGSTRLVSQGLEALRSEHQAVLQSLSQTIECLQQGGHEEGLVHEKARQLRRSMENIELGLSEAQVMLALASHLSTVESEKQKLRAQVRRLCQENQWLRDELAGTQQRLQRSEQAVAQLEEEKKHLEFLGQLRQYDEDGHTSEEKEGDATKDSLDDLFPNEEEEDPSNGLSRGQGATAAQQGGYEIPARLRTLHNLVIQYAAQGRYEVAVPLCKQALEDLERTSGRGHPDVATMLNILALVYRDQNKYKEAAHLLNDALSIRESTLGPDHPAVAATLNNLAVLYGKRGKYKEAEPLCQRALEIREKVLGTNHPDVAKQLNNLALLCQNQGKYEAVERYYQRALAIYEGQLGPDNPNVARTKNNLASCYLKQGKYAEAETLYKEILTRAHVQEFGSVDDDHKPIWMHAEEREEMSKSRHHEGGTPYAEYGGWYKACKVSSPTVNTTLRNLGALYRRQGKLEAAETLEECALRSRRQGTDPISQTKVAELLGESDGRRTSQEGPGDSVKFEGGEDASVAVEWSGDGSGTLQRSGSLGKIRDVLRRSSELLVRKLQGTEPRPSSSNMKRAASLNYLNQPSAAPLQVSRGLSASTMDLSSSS
# Sequence of UniProt Q9P2J5 (Q9P2J5 whole entry, looked up): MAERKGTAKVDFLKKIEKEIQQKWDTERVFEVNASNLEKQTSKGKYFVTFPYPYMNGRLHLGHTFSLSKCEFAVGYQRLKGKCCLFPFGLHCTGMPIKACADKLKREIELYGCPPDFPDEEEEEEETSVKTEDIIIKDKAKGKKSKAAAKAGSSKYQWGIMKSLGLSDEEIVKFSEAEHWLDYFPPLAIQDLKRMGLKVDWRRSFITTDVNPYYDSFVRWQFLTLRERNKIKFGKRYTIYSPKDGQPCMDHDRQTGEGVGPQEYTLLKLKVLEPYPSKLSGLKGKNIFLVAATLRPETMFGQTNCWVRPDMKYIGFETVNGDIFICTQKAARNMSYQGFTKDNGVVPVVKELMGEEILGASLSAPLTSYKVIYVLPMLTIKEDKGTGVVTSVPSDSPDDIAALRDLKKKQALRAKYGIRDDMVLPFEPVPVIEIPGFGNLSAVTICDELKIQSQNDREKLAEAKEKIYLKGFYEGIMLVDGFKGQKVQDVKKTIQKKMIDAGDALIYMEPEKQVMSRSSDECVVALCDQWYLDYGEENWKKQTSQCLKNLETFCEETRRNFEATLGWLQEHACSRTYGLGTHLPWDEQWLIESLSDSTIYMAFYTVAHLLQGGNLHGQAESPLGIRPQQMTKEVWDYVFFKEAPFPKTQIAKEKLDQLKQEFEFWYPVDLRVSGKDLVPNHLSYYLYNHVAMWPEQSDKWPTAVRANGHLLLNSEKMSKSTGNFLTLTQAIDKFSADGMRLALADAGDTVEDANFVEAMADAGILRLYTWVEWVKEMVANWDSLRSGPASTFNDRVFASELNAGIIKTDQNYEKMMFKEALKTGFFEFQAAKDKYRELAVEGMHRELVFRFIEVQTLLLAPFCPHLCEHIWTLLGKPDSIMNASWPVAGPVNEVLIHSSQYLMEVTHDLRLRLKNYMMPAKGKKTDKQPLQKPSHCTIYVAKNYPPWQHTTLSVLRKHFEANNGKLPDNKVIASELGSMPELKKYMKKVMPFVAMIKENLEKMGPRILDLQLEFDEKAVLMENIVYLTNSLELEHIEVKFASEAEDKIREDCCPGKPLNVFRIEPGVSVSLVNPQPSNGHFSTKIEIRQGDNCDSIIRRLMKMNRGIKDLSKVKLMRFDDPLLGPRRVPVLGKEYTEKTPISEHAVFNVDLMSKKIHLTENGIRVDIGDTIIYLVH
# Sequence of UniProt P36507 (P36507 whole entry, looked up): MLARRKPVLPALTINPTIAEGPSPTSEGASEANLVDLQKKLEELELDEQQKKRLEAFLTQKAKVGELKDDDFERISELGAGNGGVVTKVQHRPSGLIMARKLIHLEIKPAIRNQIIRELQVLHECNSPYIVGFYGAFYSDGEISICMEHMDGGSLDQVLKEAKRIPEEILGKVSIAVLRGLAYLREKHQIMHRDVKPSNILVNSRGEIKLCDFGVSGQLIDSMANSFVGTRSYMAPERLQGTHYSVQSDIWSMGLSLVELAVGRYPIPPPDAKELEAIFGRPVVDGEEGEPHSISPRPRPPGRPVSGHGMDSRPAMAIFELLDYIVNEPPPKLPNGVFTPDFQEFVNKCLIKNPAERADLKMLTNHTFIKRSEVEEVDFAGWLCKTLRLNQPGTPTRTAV
# Sequence of UniProt P10620 (P10620 whole entry, looked up): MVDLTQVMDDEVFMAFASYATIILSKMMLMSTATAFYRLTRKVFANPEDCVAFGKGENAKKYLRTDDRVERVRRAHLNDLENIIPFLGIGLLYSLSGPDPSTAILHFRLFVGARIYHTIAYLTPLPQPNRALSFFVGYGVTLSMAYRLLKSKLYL
# Sequence of UniProt Q9UI95 (Q9UI95 whole entry, looked up): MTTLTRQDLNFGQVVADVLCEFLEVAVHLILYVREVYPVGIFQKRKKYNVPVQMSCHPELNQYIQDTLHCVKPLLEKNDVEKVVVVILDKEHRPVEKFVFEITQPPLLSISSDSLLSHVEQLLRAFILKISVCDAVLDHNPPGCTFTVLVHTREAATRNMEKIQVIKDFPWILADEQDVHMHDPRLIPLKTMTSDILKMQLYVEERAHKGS
Target,log2 fold change [1],log2 fold change [2],log2 fold change [3],log2 fold change [4],log2 fold change [5],log2 fold change [6],log2 fold change [7],log2 fold change [8],log2 fold change [9],log2 fold change [10],log2 fold change [11],log2 fold change [12],log2 fold change [13],log2 fold change [14],log2 fold change [15],log2 fold change [16],log2 fold change [17],log2 fold change [18],log2 fold change [19],log2 fold change [20]
MRPL28 (UniProt Q13084),0.151,0.04,0.027,-0.005,0.012,-0.112,-0.017,0.057,-0.012,0.023,0.005,0.009,0.053,-0.06,0.019,0.024,0.411 (active),-0.356,-0.016,0.055
MAT2B (UniProt Q9NZL9),0,-0.008,-0.005,-0.006,-0.002,-0.023,0.016,0.015,-0.013,-0.005,0.036,0.016,0.001,-0.019,-0.006,-0.015,0.13,0,-0.018,0.013
MGST1 (UniProt P10620),0.052,0.039,0.054,-0.047,-0.002,0.002,-0.078,-0.01,0.014,0.05,0.015,0.018,0.027,0.097,0.07,-0.036,0.279 (active),-0.069,0.068,-0.013
MAP2K5 (UniProt Q13163),0.007,-0.013,0.103,-0.075,-0.078,-0.037,-0.208,0.235,0.052,-0.211,0.207,0.302,0.019,-0.148,-0.311,-0.144,0.15,-0.029,-0.079,0.014
MED13L (UniProt Q71F56),0.047,-0.036,0.014,-0.016,0.005,-0.027,-0.036,0.007,0.015,-0.035,-0.043,-0.012,0.028,0.01,-0.058,0.038,-0.023,0.064,-0.037,-0.018
LYSMD3 (UniProt Q7Z3D4),0.098,-0.072,0.003,-0.046,-0.045,-0.099,-0.003,0.034,0.005,-0.01,0.025,-0.05,-0.003,0.074,0.056,-0.013,-0.094,0.235,0.056,0.002
MAP2K2 (UniProt P36507),0.239,0.443 (active),-0.052,0.173,-0.007,-0.009,-0.033,-0.017,0.013,-0.014,0.224,0.184,0.026,-0.076,-0.089,0.008,0.252,-0.047,0.093,-0.002
MRPL10 isoform 2 (UniProt Q7Z7H8),-0.062,-0.013,0.047,-0.019,-0.04,-0.029,-0.005,0.025,0.053,0.042,0.027,0.033,0.132,0.03,-0.037,-0.063,0.075,-0.032,-0.005,0.068
"MICB, A0A140T979",0.074,0.317,-0.037,-0.101,-0.07,-0.11,-0.002,0.016,0.004,-0.068,-0.054,0.098,0.039,0.223,-0.072,-0.084,-0.05,0.066,0.019,0.096
KLC4 isoform 3 (UniProt Q9NSK0),-0.007,0.012,0.008,-0.023,-0.024,-0.018,0.009,0.019,-0.001,0.003,-0.038,0.02,-0.008,0.038,-0.029,0.052,0.011,-0.018,-0.012,0.003
LARS (UniProt Q9P2J5),-0.021,-0.003,0.023,0.048,0.021,-0.001,-0.017,-0.041,0.029,0.022,-0.005,0.006,0.006,-0.069,-0.063,0.045,0.008,-0.058,-0.023,-0.002
MAPKAPK5 (UniProt Q8IW41),-0.001,-0.008,-0.024,-0.012,0,-0.057,-0.01,0.034,0.048,-0.066,-0.111,-0.11,-0.013,-0.009,-0.052,0.031,0.017,-0.02,-0.009,-0.068
MACO1 (UniProt Q8N5G2),0,0.043,-0.003,-0.04,0.01,0.018,-0.043,-0.023,-0.002,0.095,-0.114,-0.003,-0.063,0.296 (active),-0.009,0.025,0.113,-0.037,0.064,-0.01
MIF4GD isoform 3 (UniProt A9UHW6),0.108,-0.032,-0.04,-0.014,0.016,-0.002,-0.049,0,-0.04,-0.004,0.016,0.009,0.051,-0.019,-0.012,0.037,0.028,0.015,0.02,0.017
KMT2A isoform 3 (UniProt Q03164),-0.054,0.005,-0.008,-0.117,0.019,-0.114,-0.047,-0.046,0.025,0,0.044,-0.033,0.042,-0.035,-0.054,-0.058,-0.093,-0.01,-0.069,0.034
MAD2L2 (UniProt Q9UI95),-0.015,-0.173,0.103,-0.08,-0.03,-0.001,-0.059,0.053,-0.106,-0.132,-0.028,0.246,0.013,-0.065,0.044,0.089,-0.036,-0.051,0.079,-0.006
